For orientation: inhibition means the change of the read-out against control, counted positive when it falls.

Here are results for 13 compounds from ChEMBL document CHEMBL3433997, “St. Jude Leishmania screening dataset” (2016).

What all share (assay type): functional
Experiment [1] addresses Solute carrier family 2, facilitated glucose transporter member 1 (Homo sapiens) (UniProt P11166). Nature of the experiment: ST_JUDE_LEISH: Cytotoxicity at 2uM final concentration against transgenic Leishmania Mexicana promastigotes LmGLUT1 that are glucose transport deficient and complemented with the human glucose transporter GLUT1. Activity is measured by DNA content using SYBR green in vitro.

In experiment [2] the target is Hexose transporter 1 (Plasmodium falciparum) (UniProt O97467). Nature of the experiment: ST_JUDE_LEISH: Cytotoxicity at 2uM final concentration against transgenic Leishmania Mexicana promastigotes LmPfHT that are glucose transport deficient and complemented with the Plasmodium falciparum hexose transporter. Activity is measured by DNA content using SYBR green in vitro.

The target of experiment [3] is Glucose transporter (Leishmania mexicana) (UniProt O61059). As to the kind of experiment: ST_JUDE_LEISH: Cytotoxicity at 2uM final concentration against transgenic Leishmania Mexicana promastigotes LmGT2 that are glucose transport deficient and complemented with the L. Mexicana glucose transporter 2. Activity is measured by DNA content using SYBR green in vitro.

Sequence of Solute carrier family 2, facilitated glucose transporter member 1 (Homo sapiens) (P11166 whole entry): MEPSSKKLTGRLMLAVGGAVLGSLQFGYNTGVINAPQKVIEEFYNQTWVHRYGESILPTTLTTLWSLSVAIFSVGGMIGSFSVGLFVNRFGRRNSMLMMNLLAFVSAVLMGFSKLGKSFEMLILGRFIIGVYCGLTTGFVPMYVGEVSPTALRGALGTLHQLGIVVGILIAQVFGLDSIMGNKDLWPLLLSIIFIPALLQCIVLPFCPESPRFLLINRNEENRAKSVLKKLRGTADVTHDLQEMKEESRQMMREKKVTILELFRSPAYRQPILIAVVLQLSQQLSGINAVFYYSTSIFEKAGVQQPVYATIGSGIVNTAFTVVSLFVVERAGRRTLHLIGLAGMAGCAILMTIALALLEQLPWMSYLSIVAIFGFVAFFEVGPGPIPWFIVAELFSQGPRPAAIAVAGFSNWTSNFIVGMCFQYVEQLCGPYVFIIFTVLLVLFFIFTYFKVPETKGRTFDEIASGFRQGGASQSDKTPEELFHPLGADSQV

As to `CC(=NNC(=N)N)C(=O)Nc1ccc(Cl)c(Cl)c1`, the inhibition in experiment [1] was 1.75%; in experiment [2], 1.53%; in experiment [3], 2.25%.
Take `COc1ccc2c(c1)CCCC2NCCCCNC(=O)c1ccc(NC(=O)c2ccc(Cl)cc2)cc1` (centres undefined): the inhibition in experiment [1] stood at 1.92%; in experiment [2], 0.37%; in experiment [3], 0.82%.
Taken in the same sequence, the figures for `c1cc(-c2ccc(CN3CCCCC3)cc2)cc(-c2nc3ccccc3[nH]2)c1` were 1.85%, 0.49% and 0.96%.
For `CCOC(=O)c1nc(-c2ccccc2)[nH]c1-n1nc(C)cc1C`, the inhibition came to 1.44% in experiment [1], 0.92% in experiment [2] and 0.66% in experiment [3].
In the same order, the values of `CC1(C)NC(N)=NC(=N)N1OCCCNC(=O)c1ccc(C(=O)NCCCON2C(=N)N=C(N)NC2(C)C)cc1` are 0.28%, 0.77% and 1.51%.
As for `COc1ccc2nccc([C@@H](O)CN3C4CCC3CC(NCc3ccc5c(n3)NC(=O)CS5)C4)c2n1` (some centres undefined), the results for the inhibition in experiment [1], in experiment [2] and in experiment [3] were 1.63%, 1.76% and -2.06%, respectively.
Taken in the same sequence, the figures for `O=C(NCc1cc2c(cc1Cl)OCO2)c1ccc(CNC2CCN(Cc3ccccc3)CC2)cc1` were 0.15%, 0.96% and 0.48%.
In the case of `COc1ccc(CNCc2cccc(-c3ccc(-c4nc5cccc(C)c5[nH]4)cc3)c2)cc1`, the inhibition in experiment [1] was 14%; in experiment [2] it was 9.73%; in experiment [3], 7.5%.
Taken in the same sequence, the figures for `O=C(/C=C/c1ccc(Cl)c(Cl)c1)NCCCCCN1CCCN(C(=O)Nc2ccc(Cl)c(C(F)(F)F)c2)CC1` were -0.86%, -0.33% and -2.37%.
Taken in the same sequence, the figures for `O=C(NCc1ccccc1)OC1CNCCC1c1ccc(C(O)Cc2ccccc2)cc1` (centres undefined) were 1.68%, 1.62% and 2.32%.
Taken in the same sequence, the figures for `COc1ccccc1Cc1c(C)nc2nc(N)nc(N)c2c1C` were 6.33%, 4.07% and 7.13%.
Regarding `Cc1cccnc1Nc1nc(-c2ccccn2)cs1`, the inhibition in experiment [1] turned out to be 93.5%; in experiment [2], 73.2%; in experiment [3], 90.1%.
Taken in the same sequence, the figures for `COc1ccc2nccc([C@@H](O)CN3CCC(NCc4ccc(OC)c(NC(C)=O)c4)CC3)c2c1` were 0.33%, -2.04% and -1.41%.
